# According to publication PMC7862700, “An all-to-all approach to the identification of sequence-specific readers for epigenetic DNA modifications on cytosine”:
# Columns and labels:
# Assay in all cases: DAPPL (digital affinity profiling via proximity ligation, sequencing); 10 mM Tris-HCl pH 7.5, 50 mM NaCl, 1 mM DTT, 4% glycerol, room temperature, 30 min; GST-TFs on glutathione beads, 16-mer random dsDNA library, 0.1% formaldehyde crosslink after washing; high values mean tight binding
# Conditions in all cases: protein: recombinant; tags: N-terminal GST; dsDNA, one strand shown
# FLI1 = target: T1, FLI1 (Homo sapiens, UniProt Q01543 1-452)
# T1 sequence: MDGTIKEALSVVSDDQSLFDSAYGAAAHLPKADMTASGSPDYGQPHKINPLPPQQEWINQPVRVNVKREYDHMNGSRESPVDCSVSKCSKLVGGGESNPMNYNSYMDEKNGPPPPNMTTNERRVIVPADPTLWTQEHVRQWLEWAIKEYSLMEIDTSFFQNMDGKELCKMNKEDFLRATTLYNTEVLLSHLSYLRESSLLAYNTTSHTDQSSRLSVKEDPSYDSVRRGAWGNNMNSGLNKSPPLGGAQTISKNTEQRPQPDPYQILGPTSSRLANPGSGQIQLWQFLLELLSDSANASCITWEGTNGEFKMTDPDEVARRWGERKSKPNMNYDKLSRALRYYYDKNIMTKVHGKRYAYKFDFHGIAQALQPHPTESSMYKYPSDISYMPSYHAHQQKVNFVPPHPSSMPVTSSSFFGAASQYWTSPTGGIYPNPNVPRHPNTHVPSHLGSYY
# Outline: (§1)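 Pools were built from human transcription factors expressed in yeast as GST fusions, captured on glutathione beads and DNA-barcoded, along with a tag-only sample. Incubation with 200 nmole of a 16-mer random double-stranded DNA library lasted 30 min at room temperature in Tris/NaCl/DTT/glycerol buffer, and was followed by washing, 0.1% formaldehyde crosslinking, proximity ligation, PCR amplification and Illumina NextSeq500 sequencing. Binding signal is the quotient of each hexamer's read frequency for a factor and its frequency for the tag-only sample.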
# GABPA = target: T2, GABPA (Homo sapiens, UniProt Q06546 1-454)
# T2 sequence: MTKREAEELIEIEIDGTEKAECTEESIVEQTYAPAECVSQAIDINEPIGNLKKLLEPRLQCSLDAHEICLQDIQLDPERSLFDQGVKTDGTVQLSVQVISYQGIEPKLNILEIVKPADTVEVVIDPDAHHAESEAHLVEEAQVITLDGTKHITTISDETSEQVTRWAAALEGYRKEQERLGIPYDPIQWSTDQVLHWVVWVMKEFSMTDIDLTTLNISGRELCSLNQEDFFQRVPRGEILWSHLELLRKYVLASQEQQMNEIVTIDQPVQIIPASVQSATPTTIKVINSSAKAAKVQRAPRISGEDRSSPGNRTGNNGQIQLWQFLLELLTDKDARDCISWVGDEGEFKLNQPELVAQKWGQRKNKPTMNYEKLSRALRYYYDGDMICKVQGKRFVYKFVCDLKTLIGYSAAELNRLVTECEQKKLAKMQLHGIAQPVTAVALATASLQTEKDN
# Outline: as §1
# ERG = target: T3, ERG (Homo sapiens, UniProt P11308 1-479)
# T3 sequence: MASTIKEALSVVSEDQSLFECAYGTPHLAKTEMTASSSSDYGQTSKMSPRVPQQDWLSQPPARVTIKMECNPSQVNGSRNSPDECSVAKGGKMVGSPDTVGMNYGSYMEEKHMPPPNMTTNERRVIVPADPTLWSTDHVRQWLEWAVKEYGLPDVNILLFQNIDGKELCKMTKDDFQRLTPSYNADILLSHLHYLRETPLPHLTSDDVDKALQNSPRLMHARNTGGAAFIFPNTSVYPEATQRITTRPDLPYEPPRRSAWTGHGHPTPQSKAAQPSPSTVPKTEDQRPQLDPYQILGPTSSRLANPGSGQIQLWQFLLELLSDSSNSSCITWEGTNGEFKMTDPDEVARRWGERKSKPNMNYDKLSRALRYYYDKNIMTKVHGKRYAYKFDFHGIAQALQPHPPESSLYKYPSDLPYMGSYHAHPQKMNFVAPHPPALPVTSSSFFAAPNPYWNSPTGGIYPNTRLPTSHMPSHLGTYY
# Outline: as §1
# ELF1 = ELF1 (Homo sapiens, UniProt P32519 1-619)
# Sequence of ELF1 (P32519 whole entry): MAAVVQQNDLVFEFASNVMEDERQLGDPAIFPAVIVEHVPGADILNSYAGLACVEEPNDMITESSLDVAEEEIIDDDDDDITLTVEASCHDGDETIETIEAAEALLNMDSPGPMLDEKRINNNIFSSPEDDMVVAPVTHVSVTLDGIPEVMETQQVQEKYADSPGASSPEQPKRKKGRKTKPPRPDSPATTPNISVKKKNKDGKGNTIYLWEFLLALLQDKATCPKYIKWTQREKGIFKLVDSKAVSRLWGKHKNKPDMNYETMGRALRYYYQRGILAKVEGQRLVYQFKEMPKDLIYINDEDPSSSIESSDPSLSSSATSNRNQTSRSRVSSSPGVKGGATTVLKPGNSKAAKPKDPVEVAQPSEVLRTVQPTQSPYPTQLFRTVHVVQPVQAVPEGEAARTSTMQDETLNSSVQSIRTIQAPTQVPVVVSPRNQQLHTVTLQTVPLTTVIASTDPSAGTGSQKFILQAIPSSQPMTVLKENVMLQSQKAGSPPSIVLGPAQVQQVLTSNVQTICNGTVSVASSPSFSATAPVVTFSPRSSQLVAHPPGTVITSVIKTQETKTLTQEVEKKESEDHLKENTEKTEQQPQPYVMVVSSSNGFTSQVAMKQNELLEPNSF
# Outline: as §1
# EHF = target: T4, EHF (Homo sapiens, UniProt Q9NZC4 1-300)
# T4 sequence: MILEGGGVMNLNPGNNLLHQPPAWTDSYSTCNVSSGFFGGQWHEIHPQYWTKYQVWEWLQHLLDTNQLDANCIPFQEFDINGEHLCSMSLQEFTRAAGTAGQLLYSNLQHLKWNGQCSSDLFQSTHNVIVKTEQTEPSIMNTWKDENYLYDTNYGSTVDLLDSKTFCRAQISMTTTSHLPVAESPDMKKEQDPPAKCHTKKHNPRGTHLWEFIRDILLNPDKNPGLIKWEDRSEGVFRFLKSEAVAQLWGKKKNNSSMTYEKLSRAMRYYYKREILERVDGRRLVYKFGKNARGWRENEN
# Outline: as §1
# SPI1 = SPI1 (Homo sapiens, UniProt P17947 1-270)
# Outline: as §1
# ELK3 = target: T5, ELK3 (Homo sapiens, UniProt P41970 1-407)
# T5 sequence: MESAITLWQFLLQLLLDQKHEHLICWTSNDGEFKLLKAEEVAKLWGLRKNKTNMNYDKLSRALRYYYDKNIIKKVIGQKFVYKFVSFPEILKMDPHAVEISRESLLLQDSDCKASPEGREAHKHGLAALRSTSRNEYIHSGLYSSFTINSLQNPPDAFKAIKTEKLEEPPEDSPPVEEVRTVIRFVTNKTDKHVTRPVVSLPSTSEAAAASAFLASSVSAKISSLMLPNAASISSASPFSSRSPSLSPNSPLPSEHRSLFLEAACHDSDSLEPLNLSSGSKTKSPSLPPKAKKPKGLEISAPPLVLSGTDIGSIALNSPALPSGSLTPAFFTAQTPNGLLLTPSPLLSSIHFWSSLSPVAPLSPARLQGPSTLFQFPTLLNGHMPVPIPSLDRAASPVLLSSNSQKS
# Outline: as §1
# ETV5 = ETV5 (Homo sapiens, UniProt P41161 1-510)
# Sequence of ETV5 (P41161 whole entry): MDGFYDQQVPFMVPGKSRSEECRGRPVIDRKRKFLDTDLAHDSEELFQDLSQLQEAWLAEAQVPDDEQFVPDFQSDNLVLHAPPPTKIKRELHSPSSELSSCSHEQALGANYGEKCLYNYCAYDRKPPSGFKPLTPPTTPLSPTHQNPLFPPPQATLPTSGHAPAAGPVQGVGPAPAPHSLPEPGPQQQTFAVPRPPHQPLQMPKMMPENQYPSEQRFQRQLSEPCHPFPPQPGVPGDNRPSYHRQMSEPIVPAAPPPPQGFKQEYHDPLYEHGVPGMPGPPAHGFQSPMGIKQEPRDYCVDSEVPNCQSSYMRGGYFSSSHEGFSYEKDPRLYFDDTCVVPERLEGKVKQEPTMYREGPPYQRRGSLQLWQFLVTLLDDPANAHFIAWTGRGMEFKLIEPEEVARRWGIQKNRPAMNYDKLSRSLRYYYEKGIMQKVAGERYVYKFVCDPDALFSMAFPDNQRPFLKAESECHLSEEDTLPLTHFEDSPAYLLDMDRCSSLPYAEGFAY
# Outline: as §1
# ETV2 = target: T6, ETV2 (Homo sapiens, UniProt O00321 1-342)
# T6 sequence: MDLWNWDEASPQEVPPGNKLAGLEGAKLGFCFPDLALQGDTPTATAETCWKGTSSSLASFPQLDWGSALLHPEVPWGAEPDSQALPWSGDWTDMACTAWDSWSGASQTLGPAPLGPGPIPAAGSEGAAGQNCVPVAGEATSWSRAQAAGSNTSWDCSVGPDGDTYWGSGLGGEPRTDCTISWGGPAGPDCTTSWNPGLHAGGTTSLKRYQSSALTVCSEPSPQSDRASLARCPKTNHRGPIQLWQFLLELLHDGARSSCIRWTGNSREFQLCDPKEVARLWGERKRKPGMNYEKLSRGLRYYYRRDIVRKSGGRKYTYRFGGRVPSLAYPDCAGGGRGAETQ
# Outline: as §1
# ETS2 = target: T7, ETS2 (Homo sapiens, UniProt P15036 1-469)
# T7 sequence: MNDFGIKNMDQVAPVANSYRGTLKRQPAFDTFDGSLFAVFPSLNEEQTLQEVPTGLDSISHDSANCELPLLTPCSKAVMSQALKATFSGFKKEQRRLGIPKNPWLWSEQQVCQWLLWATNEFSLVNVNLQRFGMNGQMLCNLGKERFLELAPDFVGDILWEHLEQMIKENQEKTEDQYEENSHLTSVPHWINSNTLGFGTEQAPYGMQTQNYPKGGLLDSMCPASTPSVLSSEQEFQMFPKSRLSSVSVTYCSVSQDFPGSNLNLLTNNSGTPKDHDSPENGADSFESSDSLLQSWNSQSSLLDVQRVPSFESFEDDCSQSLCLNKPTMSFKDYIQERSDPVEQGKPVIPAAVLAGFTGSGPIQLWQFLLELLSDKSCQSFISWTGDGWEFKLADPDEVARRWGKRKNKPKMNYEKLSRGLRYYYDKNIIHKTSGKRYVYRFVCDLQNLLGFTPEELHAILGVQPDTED
# Outline: as §1
# ETV7 = target: T8, ETV7 (Homo sapiens, UniProt Q9Y603 1-341)
# T8 sequence: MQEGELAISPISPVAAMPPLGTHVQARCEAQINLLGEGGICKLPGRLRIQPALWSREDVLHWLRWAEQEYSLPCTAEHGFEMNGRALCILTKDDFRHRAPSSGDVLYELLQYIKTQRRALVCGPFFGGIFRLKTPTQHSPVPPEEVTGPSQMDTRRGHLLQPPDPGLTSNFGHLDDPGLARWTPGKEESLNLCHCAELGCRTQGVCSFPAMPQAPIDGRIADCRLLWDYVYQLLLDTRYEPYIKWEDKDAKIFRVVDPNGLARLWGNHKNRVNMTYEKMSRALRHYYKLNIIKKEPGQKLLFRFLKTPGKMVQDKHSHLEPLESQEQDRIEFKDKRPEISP
# Outline: as §1
# ETV3 = target: T9, ETV3 (Homo sapiens, UniProt P41162-2 1-143)
# T9 sequence: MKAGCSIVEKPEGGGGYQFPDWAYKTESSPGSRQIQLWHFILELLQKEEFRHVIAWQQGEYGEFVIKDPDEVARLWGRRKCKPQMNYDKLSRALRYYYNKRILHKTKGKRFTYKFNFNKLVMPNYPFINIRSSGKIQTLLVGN
# Outline: as §1
# ETV6 = ETV6 (Homo sapiens, UniProt P41212 1-452)
# Sequence of ETV6 (P41212 whole entry): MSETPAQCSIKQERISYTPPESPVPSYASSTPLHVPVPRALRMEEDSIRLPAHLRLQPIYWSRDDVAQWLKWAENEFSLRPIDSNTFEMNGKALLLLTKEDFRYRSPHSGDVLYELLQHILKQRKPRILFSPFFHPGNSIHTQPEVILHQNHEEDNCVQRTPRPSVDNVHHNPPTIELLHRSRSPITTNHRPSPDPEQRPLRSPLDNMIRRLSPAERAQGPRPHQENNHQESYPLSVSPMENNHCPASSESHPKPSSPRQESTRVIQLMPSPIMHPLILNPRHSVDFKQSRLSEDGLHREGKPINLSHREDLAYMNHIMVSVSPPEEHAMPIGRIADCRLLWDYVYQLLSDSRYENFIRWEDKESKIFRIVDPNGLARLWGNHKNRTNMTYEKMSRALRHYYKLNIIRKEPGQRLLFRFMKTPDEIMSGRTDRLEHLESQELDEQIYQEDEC
# Outline: as §1
# SPIB = SPIB (Homo sapiens, UniProt Q01892 1-262)
# Sequence of SPIB (Q01892 whole entry): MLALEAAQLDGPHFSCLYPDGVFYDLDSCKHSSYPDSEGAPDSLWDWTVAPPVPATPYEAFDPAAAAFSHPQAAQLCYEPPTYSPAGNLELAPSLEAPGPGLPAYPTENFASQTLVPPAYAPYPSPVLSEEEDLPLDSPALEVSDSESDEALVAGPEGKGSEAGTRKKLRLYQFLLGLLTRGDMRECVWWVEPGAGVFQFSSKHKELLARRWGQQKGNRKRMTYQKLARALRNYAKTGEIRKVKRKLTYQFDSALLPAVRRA
# Outline: as §1
# ERF = target: T10, ERF (Homo sapiens, UniProt P50548 1-548)
# T10 sequence: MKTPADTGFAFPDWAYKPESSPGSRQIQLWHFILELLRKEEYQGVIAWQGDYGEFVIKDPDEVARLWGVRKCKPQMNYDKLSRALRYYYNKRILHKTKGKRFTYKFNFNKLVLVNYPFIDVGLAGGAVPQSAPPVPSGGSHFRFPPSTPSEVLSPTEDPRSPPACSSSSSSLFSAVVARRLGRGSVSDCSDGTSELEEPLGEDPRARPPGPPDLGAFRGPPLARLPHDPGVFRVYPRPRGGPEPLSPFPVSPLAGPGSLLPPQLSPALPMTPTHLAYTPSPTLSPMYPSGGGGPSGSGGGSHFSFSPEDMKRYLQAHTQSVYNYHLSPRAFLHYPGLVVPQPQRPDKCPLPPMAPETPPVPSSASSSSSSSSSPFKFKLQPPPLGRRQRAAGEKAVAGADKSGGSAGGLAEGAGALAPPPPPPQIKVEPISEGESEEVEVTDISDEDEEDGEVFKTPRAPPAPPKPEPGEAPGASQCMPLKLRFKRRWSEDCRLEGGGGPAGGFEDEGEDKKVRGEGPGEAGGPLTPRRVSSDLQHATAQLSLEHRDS
# Outline: as §1
# ELK1 = target: T11, ELK1 (Homo sapiens, UniProt P19419 1-428)
# T11 sequence: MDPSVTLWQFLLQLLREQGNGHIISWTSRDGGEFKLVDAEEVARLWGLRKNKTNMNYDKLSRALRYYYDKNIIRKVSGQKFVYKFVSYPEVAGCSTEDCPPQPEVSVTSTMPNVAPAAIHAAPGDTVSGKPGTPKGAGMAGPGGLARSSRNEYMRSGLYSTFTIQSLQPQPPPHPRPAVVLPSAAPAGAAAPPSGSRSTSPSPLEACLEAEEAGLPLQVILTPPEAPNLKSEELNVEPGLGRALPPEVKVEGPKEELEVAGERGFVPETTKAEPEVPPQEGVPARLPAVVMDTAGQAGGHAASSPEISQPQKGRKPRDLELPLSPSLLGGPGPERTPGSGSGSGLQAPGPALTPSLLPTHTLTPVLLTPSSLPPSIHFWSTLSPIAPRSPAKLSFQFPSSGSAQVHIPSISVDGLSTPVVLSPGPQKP
# Outline: as §1
# ETV3L = target: T12, ETV3L (Homo sapiens, UniProt Q6ZN32 1-361)
# T12 sequence: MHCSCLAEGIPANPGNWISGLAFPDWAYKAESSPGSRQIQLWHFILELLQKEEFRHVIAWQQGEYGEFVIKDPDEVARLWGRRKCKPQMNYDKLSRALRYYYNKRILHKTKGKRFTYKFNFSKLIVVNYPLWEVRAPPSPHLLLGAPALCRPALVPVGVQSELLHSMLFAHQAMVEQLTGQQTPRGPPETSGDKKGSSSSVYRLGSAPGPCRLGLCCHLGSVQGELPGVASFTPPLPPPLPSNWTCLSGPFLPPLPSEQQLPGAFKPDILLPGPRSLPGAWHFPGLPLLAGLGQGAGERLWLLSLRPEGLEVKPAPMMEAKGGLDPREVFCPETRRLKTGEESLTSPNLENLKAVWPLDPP
# Outline: as §1
Sequence,binding signal (FLI1),binding signal (GABPA),binding signal (ERG),binding signal (ELF1),binding signal (EHF),binding signal (SPI1),binding signal (ELK3),binding signal (ETV5),binding signal (ETV2),binding signal (ETS2),binding signal (ETV7),binding signal (ETV3),binding signal (ETV6),binding signal (SPIB),binding signal (ERF),binding signal (ELK1),binding signal (ETV3L)
GGTTAT,"1.07 fold enrichment (6-mer frequency, TF over GST control)","1.03 fold enrichment (6-mer frequency, TF over GST control)","1.04 fold enrichment (6-mer frequency, TF over GST control)","1.01 fold enrichment (6-mer frequency, TF over GST control)","1.03 fold enrichment (6-mer frequency, TF over GST control)","1 fold enrichment (6-mer frequency, TF over GST control)","1.07 fold enrichment (6-mer frequency, TF over GST control)","1.09 fold enrichment (6-mer frequency, TF over GST control)","1.09 fold enrichment (6-mer frequency, TF over GST control)","1.04 fold enrichment (6-mer frequency, TF over GST control)","1.12 fold enrichment (6-mer frequency, TF over GST control)","1.05 fold enrichment (6-mer frequency, TF over GST control)","1.03 fold enrichment (6-mer frequency, TF over GST control)",–,–,–,–
TTGGCG,"1.07 fold enrichment (6-mer frequency, TF over GST control)","1.02 fold enrichment (6-mer frequency, TF over GST control)",–,–,–,"1.05 fold enrichment (6-mer frequency, TF over GST control)",–,"1.02 fold enrichment (6-mer frequency, TF over GST control)",–,–,–,–,–,"1.13 fold enrichment (6-mer frequency, TF over GST control)","1.01 fold enrichment (6-mer frequency, TF over GST control)",–,–
ACTAGG,"1.03 fold enrichment (6-mer frequency, TF over GST control)","1.09 fold enrichment (6-mer frequency, TF over GST control)","1.03 fold enrichment (6-mer frequency, TF over GST control)","1.08 fold enrichment (6-mer frequency, TF over GST control)","1.04 fold enrichment (6-mer frequency, TF over GST control)","1.07 fold enrichment (6-mer frequency, TF over GST control)",–,"1.03 fold enrichment (6-mer frequency, TF over GST control)","1.28 fold enrichment (6-mer frequency, TF over GST control)","1.08 fold enrichment (6-mer frequency, TF over GST control)",–,"1.03 fold enrichment (6-mer frequency, TF over GST control)",–,–,–,"1.1 fold enrichment (6-mer frequency, TF over GST control)","1.04 fold enrichment (6-mer frequency, TF over GST control)"
